Experimental findings from the supplement of paper PMC10849652 are described below.

About 7,900 targets were measured; listed, in parts, are those with a hit and a random draw of the rest. About 0.6% of all pairs of compound and target were hits. Unmarked numbers belong to inactive results.

Chain of UniProt Q15642 (Q15642 whole entry, looked up): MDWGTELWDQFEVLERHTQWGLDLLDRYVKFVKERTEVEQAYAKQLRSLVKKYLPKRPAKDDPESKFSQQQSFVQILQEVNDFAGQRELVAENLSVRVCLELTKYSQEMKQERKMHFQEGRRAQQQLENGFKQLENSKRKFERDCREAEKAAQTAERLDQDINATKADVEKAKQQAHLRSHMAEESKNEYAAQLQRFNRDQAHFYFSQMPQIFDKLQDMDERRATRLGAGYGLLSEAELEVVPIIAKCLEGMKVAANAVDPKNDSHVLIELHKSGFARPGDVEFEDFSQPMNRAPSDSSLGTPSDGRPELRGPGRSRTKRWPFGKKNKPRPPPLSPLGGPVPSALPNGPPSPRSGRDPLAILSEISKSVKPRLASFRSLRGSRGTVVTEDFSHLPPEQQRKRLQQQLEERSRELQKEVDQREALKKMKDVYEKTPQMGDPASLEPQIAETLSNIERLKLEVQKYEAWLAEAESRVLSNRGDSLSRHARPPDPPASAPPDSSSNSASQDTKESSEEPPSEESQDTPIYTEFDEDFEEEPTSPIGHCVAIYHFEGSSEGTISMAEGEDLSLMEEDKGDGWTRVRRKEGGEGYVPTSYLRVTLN
Chain of UniProt Q6VEQ5 (Q6VEQ5 whole entry, looked up): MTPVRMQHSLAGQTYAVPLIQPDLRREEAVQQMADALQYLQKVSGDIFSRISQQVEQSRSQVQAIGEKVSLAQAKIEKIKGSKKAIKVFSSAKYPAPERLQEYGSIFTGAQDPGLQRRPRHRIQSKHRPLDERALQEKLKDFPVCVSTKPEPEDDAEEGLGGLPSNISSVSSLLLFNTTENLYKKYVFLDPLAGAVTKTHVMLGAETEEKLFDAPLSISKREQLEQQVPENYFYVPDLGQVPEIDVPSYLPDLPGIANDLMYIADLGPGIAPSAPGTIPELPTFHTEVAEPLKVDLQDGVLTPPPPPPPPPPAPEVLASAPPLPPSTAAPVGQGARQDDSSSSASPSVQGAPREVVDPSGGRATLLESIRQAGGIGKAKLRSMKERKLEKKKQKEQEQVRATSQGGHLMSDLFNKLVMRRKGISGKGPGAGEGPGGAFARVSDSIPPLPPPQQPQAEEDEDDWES
Chain of UniProt Q9UPU5 (Q9UPU5 whole entry, looked up): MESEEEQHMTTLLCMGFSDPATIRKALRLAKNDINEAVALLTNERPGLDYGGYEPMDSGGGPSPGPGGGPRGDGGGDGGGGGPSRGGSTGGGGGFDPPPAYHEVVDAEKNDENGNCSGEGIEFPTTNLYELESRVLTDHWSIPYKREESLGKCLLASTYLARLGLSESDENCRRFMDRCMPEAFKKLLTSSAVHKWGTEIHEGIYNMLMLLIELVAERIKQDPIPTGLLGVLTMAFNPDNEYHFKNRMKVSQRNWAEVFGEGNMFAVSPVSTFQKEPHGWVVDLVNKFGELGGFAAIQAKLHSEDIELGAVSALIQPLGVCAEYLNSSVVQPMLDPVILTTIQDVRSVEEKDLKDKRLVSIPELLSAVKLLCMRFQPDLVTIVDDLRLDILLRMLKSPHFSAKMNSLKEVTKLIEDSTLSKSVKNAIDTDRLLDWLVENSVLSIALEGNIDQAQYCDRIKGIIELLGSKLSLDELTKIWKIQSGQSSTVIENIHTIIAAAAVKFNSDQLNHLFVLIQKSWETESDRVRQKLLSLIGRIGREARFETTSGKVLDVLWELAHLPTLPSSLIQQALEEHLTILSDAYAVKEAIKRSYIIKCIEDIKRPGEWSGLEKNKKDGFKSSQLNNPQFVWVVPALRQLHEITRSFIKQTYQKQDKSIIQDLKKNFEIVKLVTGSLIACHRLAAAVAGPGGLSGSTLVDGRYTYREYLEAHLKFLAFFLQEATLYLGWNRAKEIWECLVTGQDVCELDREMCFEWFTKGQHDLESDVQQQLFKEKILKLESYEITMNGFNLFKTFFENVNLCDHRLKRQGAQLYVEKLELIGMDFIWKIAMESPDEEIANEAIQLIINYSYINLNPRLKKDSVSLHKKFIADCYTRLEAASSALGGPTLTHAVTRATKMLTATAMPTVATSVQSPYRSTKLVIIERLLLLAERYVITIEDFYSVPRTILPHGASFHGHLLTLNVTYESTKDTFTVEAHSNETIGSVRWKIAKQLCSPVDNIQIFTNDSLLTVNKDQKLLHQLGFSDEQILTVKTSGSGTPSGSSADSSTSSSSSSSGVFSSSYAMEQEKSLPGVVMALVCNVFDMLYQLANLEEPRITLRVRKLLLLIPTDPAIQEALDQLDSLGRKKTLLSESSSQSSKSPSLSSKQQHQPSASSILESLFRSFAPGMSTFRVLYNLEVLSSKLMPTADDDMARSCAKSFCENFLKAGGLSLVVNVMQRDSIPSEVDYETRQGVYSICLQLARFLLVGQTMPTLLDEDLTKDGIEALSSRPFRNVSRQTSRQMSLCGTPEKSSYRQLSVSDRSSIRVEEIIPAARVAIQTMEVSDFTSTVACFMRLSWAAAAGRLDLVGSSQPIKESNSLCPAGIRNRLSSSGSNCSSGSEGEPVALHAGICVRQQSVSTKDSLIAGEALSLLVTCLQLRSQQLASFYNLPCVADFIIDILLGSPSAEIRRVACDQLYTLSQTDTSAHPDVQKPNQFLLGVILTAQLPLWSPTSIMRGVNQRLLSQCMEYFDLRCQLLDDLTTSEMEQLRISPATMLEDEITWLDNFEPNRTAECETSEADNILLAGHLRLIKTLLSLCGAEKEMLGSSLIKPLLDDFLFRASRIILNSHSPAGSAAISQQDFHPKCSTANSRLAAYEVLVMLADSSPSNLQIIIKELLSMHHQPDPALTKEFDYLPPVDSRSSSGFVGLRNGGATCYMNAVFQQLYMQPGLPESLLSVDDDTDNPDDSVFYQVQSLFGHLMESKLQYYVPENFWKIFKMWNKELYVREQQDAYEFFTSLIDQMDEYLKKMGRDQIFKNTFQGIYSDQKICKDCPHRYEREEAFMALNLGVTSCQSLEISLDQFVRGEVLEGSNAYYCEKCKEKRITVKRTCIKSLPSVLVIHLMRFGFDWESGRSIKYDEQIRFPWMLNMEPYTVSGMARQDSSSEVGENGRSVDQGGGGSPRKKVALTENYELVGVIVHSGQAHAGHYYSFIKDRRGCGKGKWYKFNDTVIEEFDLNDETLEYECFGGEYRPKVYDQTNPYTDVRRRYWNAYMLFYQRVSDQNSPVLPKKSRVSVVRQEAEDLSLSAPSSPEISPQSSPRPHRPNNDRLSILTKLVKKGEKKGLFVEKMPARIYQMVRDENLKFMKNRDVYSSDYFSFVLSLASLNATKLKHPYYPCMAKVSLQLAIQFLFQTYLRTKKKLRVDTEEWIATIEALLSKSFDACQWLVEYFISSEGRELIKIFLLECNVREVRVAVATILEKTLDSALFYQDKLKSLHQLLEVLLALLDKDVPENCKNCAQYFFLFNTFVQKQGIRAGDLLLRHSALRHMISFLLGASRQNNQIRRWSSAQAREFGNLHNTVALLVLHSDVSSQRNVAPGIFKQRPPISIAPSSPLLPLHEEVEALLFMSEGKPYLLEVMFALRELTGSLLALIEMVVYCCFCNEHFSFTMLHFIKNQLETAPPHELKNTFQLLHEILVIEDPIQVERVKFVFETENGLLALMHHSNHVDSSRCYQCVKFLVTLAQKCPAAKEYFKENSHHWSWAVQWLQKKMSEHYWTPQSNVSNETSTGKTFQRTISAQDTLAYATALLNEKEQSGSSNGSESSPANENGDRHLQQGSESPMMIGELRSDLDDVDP
Chain of UniProt Q8N4H5 (Q8N4H5 whole entry, looked up): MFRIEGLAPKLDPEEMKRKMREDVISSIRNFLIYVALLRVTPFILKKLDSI
Chain of UniProt Q9NUM4 (Q9NUM4 whole entry, looked up): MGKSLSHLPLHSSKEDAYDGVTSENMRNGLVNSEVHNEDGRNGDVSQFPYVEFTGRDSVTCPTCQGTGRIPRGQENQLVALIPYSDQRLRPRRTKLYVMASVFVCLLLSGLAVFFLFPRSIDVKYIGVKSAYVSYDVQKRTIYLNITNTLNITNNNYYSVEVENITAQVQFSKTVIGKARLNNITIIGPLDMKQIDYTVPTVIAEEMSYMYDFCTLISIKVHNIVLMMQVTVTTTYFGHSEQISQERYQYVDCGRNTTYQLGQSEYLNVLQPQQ
Chain of UniProt Q6ZXV5 (Q6ZXV5 whole entry, looked up): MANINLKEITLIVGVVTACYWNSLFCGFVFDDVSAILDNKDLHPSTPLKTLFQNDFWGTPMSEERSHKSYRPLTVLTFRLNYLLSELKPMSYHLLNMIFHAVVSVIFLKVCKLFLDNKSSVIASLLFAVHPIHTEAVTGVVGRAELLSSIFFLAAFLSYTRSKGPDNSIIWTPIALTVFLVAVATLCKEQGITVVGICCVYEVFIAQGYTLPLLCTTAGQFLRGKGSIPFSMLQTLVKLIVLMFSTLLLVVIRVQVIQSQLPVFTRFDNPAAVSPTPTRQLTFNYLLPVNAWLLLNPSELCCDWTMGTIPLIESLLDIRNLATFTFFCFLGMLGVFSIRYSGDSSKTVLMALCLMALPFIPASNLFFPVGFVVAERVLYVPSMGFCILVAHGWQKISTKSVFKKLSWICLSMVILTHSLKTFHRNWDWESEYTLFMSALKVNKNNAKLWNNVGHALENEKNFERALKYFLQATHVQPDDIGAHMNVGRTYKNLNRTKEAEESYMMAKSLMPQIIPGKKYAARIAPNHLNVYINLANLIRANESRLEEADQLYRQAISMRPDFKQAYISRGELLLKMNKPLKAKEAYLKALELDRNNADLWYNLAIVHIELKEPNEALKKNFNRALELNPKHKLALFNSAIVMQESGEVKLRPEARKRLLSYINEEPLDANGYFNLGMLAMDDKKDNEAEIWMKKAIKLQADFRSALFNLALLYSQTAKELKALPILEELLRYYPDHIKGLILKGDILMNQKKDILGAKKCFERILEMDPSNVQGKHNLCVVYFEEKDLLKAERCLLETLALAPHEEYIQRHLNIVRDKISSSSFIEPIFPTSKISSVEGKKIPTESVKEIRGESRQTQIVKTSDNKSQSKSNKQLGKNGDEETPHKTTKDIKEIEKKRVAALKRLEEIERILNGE

Compound in one experiment: Cc1cc(Nc2cc(N3CCN(C)CC3)nc(Sc3ccc(NC(=O)C4CC4)cc3)n2)n[nH]1 [tozasertib]
Briefly: log2 fold change, soluble protein after heating vs DMSO (PISA); higher = thermal stabilisation; K562 cells, 10 uM, 30 min; active = over 0.2 and 3.5 SD of the protein, either way, in both replicates (recomputed). In a few lines: (§1)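 Aliquots of K562 cells (2×10^6 cells/mL) treated with 10 μM compound for 30 min were heated for 3 min over 48°C-58°C. After pooling and extraction in PBS with 0.5% NP-40 at 4°C, soluble protein from a 21,000xg, 90 min spin was quantified by TMTpro 16plex LC-MS/MS with channel sums equalised. Thermal stability is expressed against control samples, from duplicates, as a log2 fold change.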
Consider VPS33B (UniProt Q9H267), for which the log2 fold change is 0.012.
The same measure, in the same setting: to TMEM164 (UniProt Q5U3C3) belongs 0.031; to WASH2P (UniProt Q6VEQ5), -0.071.
The same measure, in the same setting: the same measure for TOMM5 isoform 2 (UniProt Q8N4H5): -0.008.
The same measure, in the same setting: the same measure for TRIP10 isoform 2 (UniProt Q15642): 0.101; for TMEM106B (UniProt Q9NUM4): -0.073.
TMTC3 (UniProt Q6ZXV5): the log2 fold change was -0.012.
In the case of USP24 (UniProt Q9UPU5), the log2 fold change was 0.045.
On to VWA8 (UniProt A3KMH1), for which the log2 fold change is -0.038.
The same measure, in the same setting: the same measure for UBLCP1 (UniProt Q8WVY7): 0.045; for VARS2, A0A0G2JL52: -0.034.
With TRMT10A (UniProt Q8TBZ6), the log2 fold change is -0.031.

Compound in a further experiment: Cc1cc(SCc2sc(-c3ccc(C(F)(F)F)cc3)nc2C)ccc1OCC(=O)O
The experiment is described as above. Put shortly: as §1
With VPS18 (UniProt Q9P253), the log2 fold change was 0.063.
For TRAPPC11 (UniProt Q7Z392), the log2 fold change was 0.1.
As to VDAC1 (UniProt P21796), the log2 fold change was -0.031.
Still for that read-out and setting: the same measure for TNPO1 (UniProt Q92973): 0.011.
Same read-out and setting: to UGDH (UniProt O60701) belongs 0.049.
On the same count and under the same terms, to UCHL5 (UniProt Q9Y5K5) belongs 0.064; to TP53BP1 isoform 2 (UniProt Q12888), 0.066; to VRK1 (UniProt Q99986), 0.161.
Regarding WEE1 (UniProt P30291), the log2 fold change was -0.049.
Same read-out and setting: to VTI1A (UniProt Q96AJ9) belongs -0.019; to WASHC2A (UniProt Q641Q2), -0.047.
Still for that read-out and setting: to TMEM9 (UniProt Q9P0T7) belongs 0.014; to VPS33A (UniProt Q96AX1), 0.049; to TMEM70 (UniProt Q9BUB7), 0.087.
Regarding XRCC5 (UniProt P13010), the log2 fold change is 0.179.
Still for that read-out and setting: to TRAPPC3 (UniProt O43617) belongs 0.017; to TNPO3 (UniProt Q9Y5L0), 0.046.
The same measure, in the same setting: the same measure for TPM2 (UniProt P07951): -0.117.
Same read-out and setting: to UBE4B isoform 4 (UniProt O95155) belongs 0.019; to USP14 (UniProt P54578), 0.076.
VPS50 (UniProt Q96JG6): the log2 fold change was 0.086.
The same measure, in the same setting: the same measure for TMEM87B (UniProt Q96K49): 0.071; for TMEM263 (UniProt Q8WUH6): 0.046.
Take TYW1 (UniProt Q9NV66): the log2 fold change is 0.021.
On the same count and under the same terms, to VPS33B (UniProt Q9H267) belongs 0.085; to TMEM164 (UniProt Q5U3C3), 0.027; to WASH2P (UniProt Q6VEQ5), -0.038.
On the same count and under the same terms, to TOMM5 isoform 2 (UniProt Q8N4H5) belongs -0.023; to TRIP10 isoform 2 (UniProt Q15642), -0.089; to TMEM106B (UniProt Q9NUM4), 0.
The same measure, in the same setting: to TMTC3 (UniProt Q6ZXV5) belongs 0.038.
For USP24 (UniProt Q9UPU5), the log2 fold change was -0.017.
Still for that read-out and setting: the same measure for VWA8 (UniProt A3KMH1): 0.094; for UBLCP1 (UniProt Q8WVY7): 0.062.
The same measure, in the same setting: the same measure for VARS2, A0A0G2JL52: 0.025; for TRMT10A (UniProt Q8TBZ6): 0.016.
